This passage reports residual activity results from ChEMBL document CHEMBL2218924, “A broad activity screen in support of a chemogenomic map for kinase signalling research and drug discovery” (Biochem J, 2013).

Assay [1] concerns the target T1, Protein kinase C zeta type (Homo sapiens) (UniProt Q05513).
T1 sequence (whole entry): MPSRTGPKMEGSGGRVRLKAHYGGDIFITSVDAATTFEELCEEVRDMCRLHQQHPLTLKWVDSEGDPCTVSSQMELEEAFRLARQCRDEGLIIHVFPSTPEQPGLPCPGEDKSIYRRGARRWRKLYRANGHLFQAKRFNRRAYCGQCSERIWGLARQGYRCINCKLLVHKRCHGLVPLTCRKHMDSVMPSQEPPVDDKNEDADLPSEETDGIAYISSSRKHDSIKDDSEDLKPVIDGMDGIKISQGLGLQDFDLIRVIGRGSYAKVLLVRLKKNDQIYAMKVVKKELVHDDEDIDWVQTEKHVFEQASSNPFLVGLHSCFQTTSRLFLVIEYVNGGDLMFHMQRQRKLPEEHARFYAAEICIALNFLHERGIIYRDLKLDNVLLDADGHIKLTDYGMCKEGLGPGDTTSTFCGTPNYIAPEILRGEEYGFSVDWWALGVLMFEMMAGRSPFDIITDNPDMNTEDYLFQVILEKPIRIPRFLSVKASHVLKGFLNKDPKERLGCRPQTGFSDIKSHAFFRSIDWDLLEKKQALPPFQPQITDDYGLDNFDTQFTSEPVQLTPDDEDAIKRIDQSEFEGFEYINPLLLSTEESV
The conditions noted are these: at 1 µM.

Assay [2] concerns the target Tyrosine-protein kinase ABL1 (Homo sapiens) (UniProt P00519). The following applies: at 10 µM.
Assay [3] concerns the target Tyrosine-protein kinase ABL2 (Homo sapiens) (UniProt P42684). The following applies: at 10 µM.
For assay [4], the target named is T2, Aurora kinase A (Homo sapiens) (UniProt O14965).
T2 sequence (whole entry): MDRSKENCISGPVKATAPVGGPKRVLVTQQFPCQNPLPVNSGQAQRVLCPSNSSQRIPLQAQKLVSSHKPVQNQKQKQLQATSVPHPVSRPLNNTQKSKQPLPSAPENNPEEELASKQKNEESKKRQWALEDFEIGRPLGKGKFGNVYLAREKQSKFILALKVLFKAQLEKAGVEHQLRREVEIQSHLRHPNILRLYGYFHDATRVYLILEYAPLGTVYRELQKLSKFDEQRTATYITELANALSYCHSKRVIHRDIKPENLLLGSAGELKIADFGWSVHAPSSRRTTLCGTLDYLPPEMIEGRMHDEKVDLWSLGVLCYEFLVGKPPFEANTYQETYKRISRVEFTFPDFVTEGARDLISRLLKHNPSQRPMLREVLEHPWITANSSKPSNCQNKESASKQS
The following applies: at 1 µM.

For assay [5], the target named is T2, Aurora kinase A (Homo sapiens). The following applies: at 10 µM.
Assay [6] deals with Aurora kinase B (Homo sapiens) (UniProt Q96GD4). The following applies: at 10 µM.
Sequence of Aurora kinase B (Homo sapiens) (Q96GD4 whole entry): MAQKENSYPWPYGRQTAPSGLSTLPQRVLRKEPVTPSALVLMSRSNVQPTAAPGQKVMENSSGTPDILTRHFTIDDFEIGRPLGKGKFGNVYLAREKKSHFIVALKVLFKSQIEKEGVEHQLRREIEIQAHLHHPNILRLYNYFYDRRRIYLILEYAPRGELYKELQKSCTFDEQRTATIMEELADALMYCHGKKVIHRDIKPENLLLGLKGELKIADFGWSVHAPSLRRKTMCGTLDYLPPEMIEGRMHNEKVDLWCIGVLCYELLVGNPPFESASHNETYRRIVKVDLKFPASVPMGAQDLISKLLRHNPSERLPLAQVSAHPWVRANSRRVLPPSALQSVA
Assay [7] addresses T3, Aurora kinase C (Homo sapiens) (UniProt Q9UQB9).
T3 sequence (whole entry): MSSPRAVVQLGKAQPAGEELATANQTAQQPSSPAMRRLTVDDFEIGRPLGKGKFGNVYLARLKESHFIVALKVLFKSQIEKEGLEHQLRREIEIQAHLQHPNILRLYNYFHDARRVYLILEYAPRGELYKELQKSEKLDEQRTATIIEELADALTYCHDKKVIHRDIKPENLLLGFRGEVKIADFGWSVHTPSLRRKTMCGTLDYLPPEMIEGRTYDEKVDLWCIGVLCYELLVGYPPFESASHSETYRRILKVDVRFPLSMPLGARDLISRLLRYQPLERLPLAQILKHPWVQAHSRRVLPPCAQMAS
The conditions noted are these: at 1 µM.

Assay [8] concerns the target T3, Aurora kinase C (Homo sapiens). The conditions noted are these: at 10 µM.
For assay [9], the target named is Tyrosine-protein kinase receptor UFO (Homo sapiens) (UniProt P30530). The following applies: at 10 µM.
Sequence of Tyrosine-protein kinase receptor UFO (Homo sapiens) (P30530 whole entry): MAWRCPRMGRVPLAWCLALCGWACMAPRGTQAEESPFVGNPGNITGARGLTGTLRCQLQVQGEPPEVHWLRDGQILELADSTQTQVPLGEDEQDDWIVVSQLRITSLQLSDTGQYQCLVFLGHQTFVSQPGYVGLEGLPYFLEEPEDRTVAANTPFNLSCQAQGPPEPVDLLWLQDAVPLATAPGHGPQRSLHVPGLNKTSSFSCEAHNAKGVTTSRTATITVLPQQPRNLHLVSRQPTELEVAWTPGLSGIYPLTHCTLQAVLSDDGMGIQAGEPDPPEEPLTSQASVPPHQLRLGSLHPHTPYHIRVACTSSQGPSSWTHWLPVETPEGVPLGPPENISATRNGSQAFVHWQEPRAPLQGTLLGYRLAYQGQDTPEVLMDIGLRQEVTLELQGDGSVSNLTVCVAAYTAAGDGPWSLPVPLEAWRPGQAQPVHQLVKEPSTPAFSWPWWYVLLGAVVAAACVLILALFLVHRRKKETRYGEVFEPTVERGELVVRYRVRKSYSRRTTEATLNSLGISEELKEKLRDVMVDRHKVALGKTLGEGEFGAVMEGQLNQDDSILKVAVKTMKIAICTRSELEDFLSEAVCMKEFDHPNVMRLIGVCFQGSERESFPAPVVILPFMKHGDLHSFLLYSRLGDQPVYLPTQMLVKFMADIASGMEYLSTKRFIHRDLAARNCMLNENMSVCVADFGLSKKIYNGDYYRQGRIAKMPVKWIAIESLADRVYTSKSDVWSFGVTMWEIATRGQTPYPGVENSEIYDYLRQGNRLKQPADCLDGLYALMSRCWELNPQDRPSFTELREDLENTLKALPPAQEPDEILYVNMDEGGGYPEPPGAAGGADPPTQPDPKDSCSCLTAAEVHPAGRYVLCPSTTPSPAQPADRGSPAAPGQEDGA
Assay [10] concerns the target Tyrosine-protein kinase BTK (Homo sapiens) (UniProt Q06187). The conditions noted are these: at 1 µM.
Assay [11] has the same target. The conditions noted are these: at 10 µM.
In assay [12] the target is Tyrosine-protein kinase receptor UFO (Homo sapiens) (UniProt P30530). The conditions noted are these: at 1 µM.
The target in assay [13] is Tyrosine-protein kinase ABL1 (Homo sapiens) (UniProt P00519). The conditions noted are these: at 1 µM.
Sequence of Tyrosine-protein kinase ABL1 (Homo sapiens) (P00519 whole entry): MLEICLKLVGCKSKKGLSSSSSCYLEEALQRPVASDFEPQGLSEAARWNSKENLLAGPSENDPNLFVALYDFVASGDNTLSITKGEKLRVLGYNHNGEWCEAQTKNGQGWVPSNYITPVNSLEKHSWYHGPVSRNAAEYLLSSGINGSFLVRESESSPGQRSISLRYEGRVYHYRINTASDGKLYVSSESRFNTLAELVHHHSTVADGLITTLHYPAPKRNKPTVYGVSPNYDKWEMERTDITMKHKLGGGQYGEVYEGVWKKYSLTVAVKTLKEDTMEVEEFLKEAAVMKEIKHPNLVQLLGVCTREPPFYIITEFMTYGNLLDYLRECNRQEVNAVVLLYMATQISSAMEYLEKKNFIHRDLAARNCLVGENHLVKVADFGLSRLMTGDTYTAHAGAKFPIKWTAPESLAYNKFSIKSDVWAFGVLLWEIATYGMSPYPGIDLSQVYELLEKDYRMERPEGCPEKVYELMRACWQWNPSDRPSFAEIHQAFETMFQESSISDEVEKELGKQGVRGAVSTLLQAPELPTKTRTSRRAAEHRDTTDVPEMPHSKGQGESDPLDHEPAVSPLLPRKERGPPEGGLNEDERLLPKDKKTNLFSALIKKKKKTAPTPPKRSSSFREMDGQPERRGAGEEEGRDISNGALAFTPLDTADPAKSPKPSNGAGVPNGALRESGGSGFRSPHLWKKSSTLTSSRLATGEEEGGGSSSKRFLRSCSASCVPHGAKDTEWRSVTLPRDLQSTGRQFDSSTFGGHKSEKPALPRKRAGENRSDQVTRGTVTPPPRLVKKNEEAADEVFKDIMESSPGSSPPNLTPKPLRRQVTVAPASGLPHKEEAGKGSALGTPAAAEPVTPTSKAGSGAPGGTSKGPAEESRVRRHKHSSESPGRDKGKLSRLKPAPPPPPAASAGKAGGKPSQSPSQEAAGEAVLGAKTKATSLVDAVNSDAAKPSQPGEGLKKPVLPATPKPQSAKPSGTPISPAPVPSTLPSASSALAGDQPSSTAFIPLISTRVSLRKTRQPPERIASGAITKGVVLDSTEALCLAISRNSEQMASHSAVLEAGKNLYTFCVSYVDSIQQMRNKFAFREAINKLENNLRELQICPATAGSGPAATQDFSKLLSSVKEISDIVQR
Assay [14] concerns the target Tyrosine-protein kinase ABL2 (Homo sapiens) (UniProt P42684). The following applies: at 1 µM.
In assay [15] the target is Aurora kinase B (Homo sapiens) (UniProt Q96GD4). The following applies: at 1 µM.
The target in assay [16] is Protein-tyrosine kinase 6 (Homo sapiens) (UniProt Q13882). The conditions noted are these: at 1 µM.
Sequence of Protein-tyrosine kinase 6 (Homo sapiens) (Q13882 whole entry, looked up): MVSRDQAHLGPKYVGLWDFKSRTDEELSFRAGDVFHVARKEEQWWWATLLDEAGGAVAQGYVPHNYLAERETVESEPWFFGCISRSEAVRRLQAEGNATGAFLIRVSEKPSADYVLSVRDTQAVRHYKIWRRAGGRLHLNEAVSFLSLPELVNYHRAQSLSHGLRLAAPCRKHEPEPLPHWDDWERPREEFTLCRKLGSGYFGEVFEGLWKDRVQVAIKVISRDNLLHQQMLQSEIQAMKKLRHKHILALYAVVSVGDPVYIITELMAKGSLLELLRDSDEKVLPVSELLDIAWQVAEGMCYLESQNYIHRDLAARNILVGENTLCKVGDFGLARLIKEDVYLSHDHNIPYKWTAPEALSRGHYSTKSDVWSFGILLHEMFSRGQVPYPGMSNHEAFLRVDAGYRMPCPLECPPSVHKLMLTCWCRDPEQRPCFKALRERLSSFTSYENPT
Assay [17] has the same target. The following applies: at 10 µM.
In assay [18] the target is Tyrosine-protein kinase Blk (Homo sapiens) (UniProt P51451). The conditions noted are these: at 1 µM.
Sequence of Tyrosine-protein kinase Blk (Homo sapiens) (P51451 2-505 limits assumed): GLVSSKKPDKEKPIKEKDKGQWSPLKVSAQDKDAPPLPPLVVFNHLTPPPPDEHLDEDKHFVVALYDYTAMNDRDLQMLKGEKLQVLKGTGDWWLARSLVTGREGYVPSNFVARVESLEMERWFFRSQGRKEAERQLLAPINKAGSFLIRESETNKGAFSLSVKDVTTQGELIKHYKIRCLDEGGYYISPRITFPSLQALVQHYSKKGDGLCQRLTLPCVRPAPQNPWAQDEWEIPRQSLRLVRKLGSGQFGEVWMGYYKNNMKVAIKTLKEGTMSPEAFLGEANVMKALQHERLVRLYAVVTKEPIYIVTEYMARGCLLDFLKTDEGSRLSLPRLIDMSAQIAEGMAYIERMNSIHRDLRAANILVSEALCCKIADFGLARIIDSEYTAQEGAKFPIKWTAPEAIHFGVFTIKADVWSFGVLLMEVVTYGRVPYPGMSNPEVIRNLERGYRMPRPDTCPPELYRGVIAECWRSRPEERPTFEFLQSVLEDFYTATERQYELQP
The target is the same in assay [19]. The conditions noted are these: at 10 µM.
The target in assay [20] is T4, Mitogen-activated protein kinase kinase kinase 5 (Homo sapiens) (UniProt Q99683).
T4 sequence (whole entry): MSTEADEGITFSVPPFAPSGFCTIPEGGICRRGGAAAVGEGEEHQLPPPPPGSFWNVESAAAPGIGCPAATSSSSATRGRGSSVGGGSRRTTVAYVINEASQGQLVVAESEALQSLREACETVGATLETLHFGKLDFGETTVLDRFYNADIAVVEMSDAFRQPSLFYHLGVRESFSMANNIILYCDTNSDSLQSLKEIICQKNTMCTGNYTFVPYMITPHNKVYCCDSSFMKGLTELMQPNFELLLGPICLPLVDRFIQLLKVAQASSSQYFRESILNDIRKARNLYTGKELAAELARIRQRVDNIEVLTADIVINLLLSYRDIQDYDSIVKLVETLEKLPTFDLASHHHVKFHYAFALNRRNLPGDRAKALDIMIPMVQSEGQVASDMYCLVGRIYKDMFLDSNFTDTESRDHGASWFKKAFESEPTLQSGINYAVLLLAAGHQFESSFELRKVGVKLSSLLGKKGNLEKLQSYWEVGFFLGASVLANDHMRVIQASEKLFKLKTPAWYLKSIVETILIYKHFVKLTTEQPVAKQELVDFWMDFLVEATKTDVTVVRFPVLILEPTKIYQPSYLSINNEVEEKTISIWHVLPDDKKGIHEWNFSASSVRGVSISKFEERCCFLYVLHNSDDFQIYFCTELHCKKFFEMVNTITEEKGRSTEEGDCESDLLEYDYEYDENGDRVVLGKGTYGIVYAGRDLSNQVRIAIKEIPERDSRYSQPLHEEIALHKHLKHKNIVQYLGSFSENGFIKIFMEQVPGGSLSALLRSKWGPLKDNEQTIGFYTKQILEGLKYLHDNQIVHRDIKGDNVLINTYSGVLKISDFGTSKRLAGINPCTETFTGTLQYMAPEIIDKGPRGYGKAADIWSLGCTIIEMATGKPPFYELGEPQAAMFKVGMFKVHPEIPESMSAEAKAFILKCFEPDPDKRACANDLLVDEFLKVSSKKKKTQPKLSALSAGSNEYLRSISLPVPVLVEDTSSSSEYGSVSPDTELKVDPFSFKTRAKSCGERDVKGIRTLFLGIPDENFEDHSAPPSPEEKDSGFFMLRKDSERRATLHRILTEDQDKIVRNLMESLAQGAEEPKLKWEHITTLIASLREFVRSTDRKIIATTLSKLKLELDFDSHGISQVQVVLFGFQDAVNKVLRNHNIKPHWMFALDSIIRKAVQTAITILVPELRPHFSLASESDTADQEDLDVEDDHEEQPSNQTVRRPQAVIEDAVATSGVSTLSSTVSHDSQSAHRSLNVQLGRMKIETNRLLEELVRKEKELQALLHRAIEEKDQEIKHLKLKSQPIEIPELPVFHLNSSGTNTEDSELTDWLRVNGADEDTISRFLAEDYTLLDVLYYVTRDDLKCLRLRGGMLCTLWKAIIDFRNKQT
The following applies: at 10 µM.

Sequence of Tyrosine-protein kinase ABL2 (Homo sapiens) (P42684 whole entry): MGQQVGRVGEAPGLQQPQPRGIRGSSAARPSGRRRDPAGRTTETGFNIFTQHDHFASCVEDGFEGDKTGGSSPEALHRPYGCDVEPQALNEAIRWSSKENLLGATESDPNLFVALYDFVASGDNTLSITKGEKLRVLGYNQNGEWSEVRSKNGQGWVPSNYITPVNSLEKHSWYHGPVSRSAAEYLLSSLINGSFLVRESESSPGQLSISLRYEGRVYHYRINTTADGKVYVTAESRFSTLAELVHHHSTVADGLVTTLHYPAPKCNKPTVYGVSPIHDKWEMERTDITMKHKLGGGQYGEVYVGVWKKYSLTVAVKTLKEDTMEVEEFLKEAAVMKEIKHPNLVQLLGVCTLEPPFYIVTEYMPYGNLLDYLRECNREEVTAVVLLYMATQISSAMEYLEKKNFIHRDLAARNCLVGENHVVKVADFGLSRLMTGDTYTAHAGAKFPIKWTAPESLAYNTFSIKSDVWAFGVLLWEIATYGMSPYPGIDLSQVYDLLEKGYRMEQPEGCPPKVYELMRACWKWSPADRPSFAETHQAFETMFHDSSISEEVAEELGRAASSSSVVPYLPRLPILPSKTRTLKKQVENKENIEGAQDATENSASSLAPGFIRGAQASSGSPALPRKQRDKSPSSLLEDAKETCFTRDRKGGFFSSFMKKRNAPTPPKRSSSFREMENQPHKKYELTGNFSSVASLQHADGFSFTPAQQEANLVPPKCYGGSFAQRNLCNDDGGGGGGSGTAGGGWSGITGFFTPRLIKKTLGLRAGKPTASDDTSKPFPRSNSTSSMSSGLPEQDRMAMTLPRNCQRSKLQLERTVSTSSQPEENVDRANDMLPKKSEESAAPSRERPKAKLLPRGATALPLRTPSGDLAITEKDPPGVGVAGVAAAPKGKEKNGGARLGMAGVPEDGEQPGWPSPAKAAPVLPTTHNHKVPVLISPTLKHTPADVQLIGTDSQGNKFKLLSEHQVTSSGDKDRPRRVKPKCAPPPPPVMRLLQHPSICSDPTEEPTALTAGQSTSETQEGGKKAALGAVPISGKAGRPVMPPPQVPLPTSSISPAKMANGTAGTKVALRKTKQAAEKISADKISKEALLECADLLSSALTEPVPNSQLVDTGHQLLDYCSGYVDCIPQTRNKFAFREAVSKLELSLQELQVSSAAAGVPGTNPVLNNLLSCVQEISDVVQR

Take `O=C(NC(NC(=S)Nc1ccc(F)c([N+](=O)[O-])c1)C(Cl)(Cl)Cl)C(c1ccccc1)c1ccccc1` (configuration not stated): the residual activity in assay [1] is 102% (inactive); in [2], 77%; in [3] it was 93%; in assay [4], 83%; in assay [5] it was 69%; in assay [6] it was 69%. For the same compound, the residual activity in assay [7] turned out to be 94%; in [8], 91%; in assay [9] it was 91%; in assay [10] it was 87%; in assay [11], 89%.
As for `O=S(=O)(c1cccc2cnccc12)N1CCCNCC1`, the residual activity was 80% in assay [3] and 59% in assay [8].
With `CC(C)N(CCC(=O)c1ccc2ccccc2c1)Cc1ccccc1`, the residual activity in assay [6] turned out to be 83%; in assay [7], 76%; in [8], 61%; in assay [12] it was 69%; in assay [9], 74%.
Turning to `CN(C)S(=O)(=O)c1ccc2c(c1)/C(=C/c1cc3c([nH]1)CCCC3)C(=O)N2`, the residual activity in [13] came out at 77%; in assay [2] it was 72%; in [14], 114%; in [3] it was 75%; in [4] it was 36%; in [5], 13%. The residual activity in assay [15] is -1%; in [6] it was 1%; in [7], 75%; in assay [8] it was 52%; in assay [12], 51%; in assay [9] it was 36%. Also, the residual activity in assay [16] came out at 98%; in [17] it was 94%; in [10], 91%; in assay [11], 50%; in assay [18], 10%; in assay [19] it was 2%.
Consider `O=S(=O)(NCCNC/C=C/c1ccc(Br)cc1)c1cccc2cnccc12`, for which the residual activity in assay [15] is 43%; in assay [6], 8%; in assay [7], 80%; in assay [8], 22%; in assay [19], 76%.
Consider `CSc1nc(-c2ccc(F)cc2)c(-c2ccnc(NC(C)c3ccccc3)c2)[nH]1` (configuration not stated), for which the residual activity in assay [20] is 86%; in assay [15], 46%; in assay [6], 13%; in assay [12], 101%; in assay [9], 85%; in assay [17] it was 89%. For the same compound, the residual activity in assay [10] stood at 90%; in [11], 91%; in assay [18], 98%; in [19], 63%.
With `NC(=O)c1ccc(-c2nc(-c3ccc4c(c3)OCCO4)c(-c3ccccn3)[nH]2)cc1`, the residual activity in [20] worked out at 96%; in assay [2] it was 92%; in [3], 83%; in assay [15], 89%; in [6] it was 70%; in assay [7], 84%. Also, the residual activity was 90% in assay [8]; 77% in assay [12]; 85% in assay [9]; 88% in [18]; 85% in assay [19].
With `O=c1c(-c2ccc(F)cc2)c(-c2ccncc2)[nH]n1-c1ccc(Cl)cc1`, the residual activity in [20] turned out to be 119%; in assay [2], 68%; in assay [3], 53%; in assay [16] it was 59%; in [17], 7%; in assay [18], 101%. Further, in assay [19], the residual activity was determined as 74%.
On to `O=C1Cc2c([nH]c3ccc(Br)cc23)-c2ccccc2N1`, for which the residual activity in [13] was determined as 64%; in assay [2] it was 39%; in assay [14], 76%; in assay [3], 45%; in assay [4], 97%; in assay [5], 66%. The residual activity is 69% in assay [15]; 15% in assay [6]; 76% in assay [7]; 71% in assay [8]; 95% in assay [16]; 72% in [17].
With `N#Cc1c(NC(=O)c2cccc3ccccc23)sc2c1CCCC2`, the residual activity in [20] is 80%; in [4], 92%; in assay [15] it was 69%; in [6], 69%; in [7] it was 98%; in assay [8], 97%. Also, the residual activity is 96% in assay [12], 79% in assay [9] and 97% in assay [19].
As to `O=C1NC(=O)C(c2cn(CCCn3ccnc3)c3ccccc23)=C1Nc1ccccc1`, the residual activity in assay [20] amounted to 76%; in assay [14], 111%; in assay [3], 60%; in assay [5], 72%; in assay [8], 67%; in [9], 66%. In addition, the residual activity in assay [19] amounted to 33%.
